# Compounds without any hit were thinned out: in the full panel of roughly 79,000, 15% have a hit. A number with no mark means an inactive call. Activity calls are given as the source filed them. Rule as the data show it: active = growth inhibition above about 70%; inactive = the rest.
# Experiment: NCI Yeast Anticancer Drug Screen. Data for the mlh1 rad18 strain (AID 175)
# Conditions: S. cerevisiae mlh1 rad18 strain growth inhibition; at 50.0 µM; active compounds read high
# Outline: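 Inhibition values reflect reduced growth of mutant yeast versus vehicle-treated controls following compound exposure; the mutations affect DNA damage repair.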
row,SMILES,growth inhibition
1,CCSCC1(c2ccc(OC)cc2)NC(=O)NC1=O (stereo not given),1.05%
2,CCN(CC)CC(C)(C)C(O)c1ccc(OC)c2ccccc12 (stereo not given),8.8%
3,CCC(CC)=C(c1ccc(C)cc1)c1ccc(C)cc1,-12.4%
4,Oc1cc(CN2COc3ccccc32)c(O)cc1CNC1CCCCC1,-12.3%
5,OCCN(/N=C\c1ccc2ccccc2c1)C1=NCCN1,5.2%
6,C=CCOCCC(OCC=C)OCC=C,8.85%
7,COC(=O)C(=O)C(C(=O)C(=O)Nc1ccc(C)cc1C)c1nc2ccc(Cl)cc2[nH]c1=O (stereo not given),7.45%
8,Cc1[nH]c(=O)[nH]c(=O)c1NC=O,-27.1%
9,c1ccc(C[n+]2cccc3ccccc32)cc1,-12.2%
10,COC(=O)c1ccc(N(C)CC/C(CNc2nc(N)[nH]c(=O)c2[N+](=O)[O-])=N\NC(N)=O)cc1,-4.15%
11,CCSC(C(O)C(O)C(O)C(O)CO)n1cnc2c(SC)ncnc21 (stereo not given),-3.85%
12,CN(c1nc(=[N+](C)C)ss1)C1CCCCC1,15.2%
13,CC1=CC(=O)Nc2ccccc2S1,23.6%
14,O=C(CC(=O)c1ccc(Cl)s1)C(=O)NC1C2CC3CC(C2)CC1C3 (stereo not given),3.55%
15,CCCCCCOC(=O)NC1c2ccccc2Oc2ccccc21,3.15%
16,CC[O-].CC[O-].O=C1c2ccccc2C(=O)c2c(O)ccc([O-])c21.O=C1c2ccccc2C(=O)c2c(O)ccc([O-])c21.[Ti+4],-14.8%
17,O=C(Nc1cc(Cl)c(I)cc1Cl)C(F)(F)F,18.8%
18,C[N+]1(C)C2Cc3ccccc3C1Cc1ccccc12,-57%
19,Cc1ccnc(SCC(=O)O)n1,4.95%
20,CO/[N+]([O-])=C\C(=O)N/C=C/C(=O)O,15.2%

row,SMILES,growth inhibition
1,CC(C)(CCCCC(C)(C)C1NC(=O)N1)C1NC(=O)N1,-43.1%
2,CCCC(O)c1ccccc1C (stereo not given),12.1%
3,CC(NC(=O)C(N)CC(=O)O)NC(=O)C1CCC1 (stereo not given),-35.8%
4,Nc1nc(=O)[nH]c2n[nH]nc12,0.2%
5,CC/C(=C/CO)c1ccccc1,36.4%
6,CN(C)c1ccc(/C=C2\CCc3ccccc3C2=O)cc1Br,-26.6%
7,CCc1ccc(NS(=O)(=O)c2ccc3ccccc3c2)cc1,96.4% (active)
8,NS(=O)(=O)c1ccc(NC2=CC(=O)C(=O)c3ccccc32)cc1,-11.6%
9,Cc1ccc(C(=O)C[N+]2(C)CCOCC2)cc1,20.4%
10,COc1cc(/C=N/N=C(\N)NO)cc(OC)c1OC,4.55%
11,COc1ccc(Nc2cc(N)nc(N)n2)c(=S)[nH]1,-0.95%
12,Cc1cccc(NC(=O)/C=C/c2ccccc2)n1,-22.4%
13,N#CCOc1ccc(/C=C/C(=O)c2ccc(Cl)cc2)cc1,-21.2%
14,COc1cc(/C=C\C(=O)c2cccc([N+](=O)[O-])c2)cc(OC)c1OC,20.7%
15,Cc1cccc(CC(CC(=O)O)C(=O)O)c1 (stereo not given),1.4%
16,CCOC(=O)c1c(NN)n[nH]c1C,8.85%
17,CCCCOC(=O)c1cc2ccccc2oc1=O,34%
18,C=C(C)CCCC(C)C(O)C=O (stereo not given),-12.7%
19,COC1OC2COC(c3ccccc3)OC2C2C1N2C(=S)SC (stereo not given),-0.55%
20,Cc1ccc(N=Nc2ccc(C)cc2NC(=S)Nc2ccccc2)cc1,-8.75%

# Reference: PubChem BioAssay (NCI)
